High-throughput results: PubChem BioAssay, several laboratories
PLAP act – activators of human placental alkaline phosphatase. P05187. activation fold at 20 µM. purified PLAP enzyme, luminescent substrate read-out; active compounds read high. 96,000 tested, 1.2% active; in the data active means activation fold above about 2
Target sequence (P05187 whole entry, looked up): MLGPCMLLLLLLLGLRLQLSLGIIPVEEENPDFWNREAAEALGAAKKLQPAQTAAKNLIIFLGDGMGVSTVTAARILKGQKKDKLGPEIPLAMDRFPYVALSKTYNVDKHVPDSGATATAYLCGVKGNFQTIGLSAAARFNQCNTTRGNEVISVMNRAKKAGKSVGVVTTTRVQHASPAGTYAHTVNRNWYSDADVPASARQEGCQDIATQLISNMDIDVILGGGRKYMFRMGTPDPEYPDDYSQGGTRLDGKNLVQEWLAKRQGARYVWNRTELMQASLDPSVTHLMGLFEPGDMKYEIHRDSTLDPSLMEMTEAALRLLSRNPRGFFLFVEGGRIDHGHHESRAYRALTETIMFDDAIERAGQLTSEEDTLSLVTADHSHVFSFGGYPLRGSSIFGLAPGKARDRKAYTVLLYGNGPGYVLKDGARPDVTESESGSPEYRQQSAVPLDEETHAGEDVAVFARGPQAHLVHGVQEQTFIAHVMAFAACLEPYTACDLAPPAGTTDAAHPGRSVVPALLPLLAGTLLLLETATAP
PostGolgi ctrl – yeast control strain growth, post-Golgi counter-screen. efflux-deficient yeast background strain, growth absorbance A615, 16 h. inhibition, % at 10 µM. 98,000 tested, 5% active
Cav3 T inh – human Cav3.2 channel inhibition, primary screen; O95180; Cav3.2-expressing cells, Fluo-4 calcium fluorescence FDSS; active compounds read low; B-score at 10 µM; 100,000 tested, 4% active; AID 449739;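 active means single-dose well whose peak fluorescence ratio is a statistical outlier from its plate by either plate-standardised score or position-corrected B-score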
PostGolgi yeast – growth inhibition of a yeast mutant, post-Golgi transport screen. post-Golgi transport phenotypic cell assay. inhibition, % at 10 µM. 98,000 tested, 0.9% active;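 further: yeast cells grown in 1536-well plates; yeast grown about 18 h at 30C before absorbance read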
hDAT+cocaine – modulates human dopamine transporter uptake under cocaine; AID 449768; 110,000 tested, 1.3% active; B-score at 10 µM; LLC-PK1 hDAT cells, [14C]-dopamine uptake with cocaine IC80; actives deviate in either direction; Q01959;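 active means Z score or B-score, a plate-position-corrected score, falls beyond the plate's 99.7% confidence bounds, in either direction; inactive means both scores lie inside the 99.7% bounds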;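 further: scored against the spread of the other compound wells on the same plate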
D1 mod – allosterically modulates the human D1 dopamine receptor | P21728 | HEK293 D1, CRE-luciferase, dopamine EC30 potentiation; actives deviate in either direction | B-score at 10 µM | 58,000 tested, 5.9% active | AID 641;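 active means luminescence count or its row- and column-corrected plate score outside the 99.7% band of the plate's sample wells, on either side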
* = called active by the depositor; . = no result given. An excerpt weighted towards active compounds, which were near 12% of everything screened. Unless noted, no stated cut-off is given here; in the data, active means inhibition above about 30%; inactive means the rest.

SMILES	PLAP act	PostGolgi ctrl	Cav3 T inh	PostGolgi yeast	hDAT+cocaine	D1 mod
COC(=O)c1sccc1NC(=O)CSc1ccc(Cl)cc1	0.9	5	-2	-5	0.21	.
O=C(c1ccccc1)c1cn[nH]c1-c1ccccc1O	2.2*	16	0.61	-2	0.093	.
CCOC(=O)N1CCC(NC(=O)c2ccc3c(c2)sc2nc(-c4cccc(OC)c4)cn23)CC1	.	16	.	0	.	-2.6*
Cc1c(C)n(Cc2ccccc2)c2ncnc(N)c12	1.2	4	.	3	-0.0097	-2.8*
CSc1ccccc1NC(=O)COc1ccccc1Cl	0.7	22	0.049	1	-1.5	.
Cn1c(-c2cccc(Br)c2)cnc1NCc1cccnc1	1.6	0	0.36	0	0.72	-1.3
O=C(CCN1C(=O)C2(OCCO2)c2ccccc21)c1ccccc1	1	0	0.54	-2	0.89	1
Cc1[nH]nc(N=CC2=C(O)CC(C)(C)CC2=O)c1-c1ccc(Cl)cc1	0.9	23	-0.45	79*	0.62	0.27
Cc1c(-c2cccs2)[n+](=O)c2c(n1[O-])CCCC2	.	2	0.2	2	-0.85	-0.68
Cc1ccc2[nH]c(=O)c(CN(CCN3CCOCC3)C(=O)Nc3ccccc3F)cc2c1	.	46*	0.64	0	2.6	-0.92
Cc1cc(N2CCCCC2)n2nc(C)c(-c3ccccc3)c2n1	1.5	25	0.2	-4	-0.057	0.33
O=S(=O)(Nc1ccc2c(c1)OCCO2)c1ccc2oc3ccccc3c2c1	1.3	59*	-5.9*	9	-0.63	-1.1
COC(=O)C1=C(CN2CCc3ccccc32)NC(=O)NC1c1cc(C)ccc1C (stereo not drawn)	1	32*	.	-10	.	-0.33
Cc1ccc(C(=O)C2C(c3ccc(-c4ccccc4[N+](=O)[O-])o3)NC(=O)NC2(O)C(F)(F)F)cc1 (stereo not drawn)	.	.	-7.1*	.	2	.
Cc1sc2nc(CN(C(=O)NC3CCCCC3)C3CCCC3)[nH]c(=O)c2c1C	.	.	-0.013	.	0.0079	.
O=S(=O)(c1ccc2nc(Cc3ccccc3)[nH]c2c1)N1CCOCC1	2.2*	14	0.5	-7	2	0.49
CCOC(=O)c1cnc(-n2nc(C)cc2C)nc1NC1CCCCC1	1.2	67*	-3	87*	1.1	2.6
Cc1cc(C(=O)CN2C(=O)NC3(CCCc4ccccc43)C2=O)c(C)n1Cc1cccs1 (stereo not drawn)	0.9	11	-7.4*	0	0.12	-0.61
O=c1c2ccccc2nc(SCc2nc(-c3ccccc3)no2)n1-c1ccc(F)cc1	1.1	11	-4.5*	1	-0.093	-0.39
CC(c1ccco1)N(C(=O)COc1ccc(Cl)cc1)c1ccccn1 (stereo not drawn)	1.4	-6	-0.29	4	2.4	-0.51
Cn1nnnc1SCc1nnc(-c2ccccc2Br)o1	1	-1	0.68	-2	0.42	.
N#C/C(=C\c1cn(-c2ccccc2)nc1-c1cccnc1)c1nnc2n1CCCCC2	1.5	17	1	-6	1.1	.
Fc1ccc(-c2nnc3sc(C4COc5ccccc5O4)nn23)cc1 (stereo not drawn)	1.5	24	-2.3	-3	-0.56	1.1
COc1ccccc1CNC(=O)c1cnc2ccccn2c1=O	1	26	1.6	-2	3.5*	0.11
N#CCCn1ncn(-c2ccccc2)c1=S	0.7	-5	1	7	-0.45	1.2
SMILES	PLAP act	PostGolgi ctrl	Cav3 T inh	PostGolgi yeast	hDAT+cocaine	D1 mod
CN1C(C(=O)NCc2ccccc2)CC2Cn3c(nc4cc5ccccc5cc43)C21 (stereo not drawn)	.	.	-3	.	0.33	.
CC12CC(NC(=O)N1c1cccc(C(=O)NCc3ccc4c(c3)OCO4)c1)c1cc(Cl)ccc1O2 (stereo not drawn)	1.7	-3	-3.7*	-2	-0.15	-0.041
CCN(CC)C(NC(=O)Cc1ccccc1)C(Cl)(Cl)Cl (stereo not drawn)	0.9	6	-0.03	5	0.15	.
COc1cc2cc(CN(C(=O)Nc3ccccc3)C3CCCC3)c(=O)[nH]c2cc1OC	1.4	6	1	2	3.3*	-0.79
CCC(=O)O[C@]1(C(=O)SCF)[C@H](C)C[C@H]2[C@@H]3C[C@H](F)C4=CC(=O)C=C[C@]4(C)[C@@]3(F)[C@@H](O)C[C@@]21C	.	.	-0.49	.	0.43	.
Cc1cccc(-n2ncc3c(NCCCn4ccnc4)ncnc32)c1	1.3	14	0.66	0	1.3	-4.1*
Cc1cc(C(c2nnnn2Cc2ccccc2)N2CCOCC2)c(C)n1-c1ccc2c(c1)OCO2 (stereo not drawn)	1.4	17	-4.6*	-12	1.1	-0.031
Cc1cc2occ(CC(=O)Nc3nnc(C4CC4)s3)c2cc1C	0.9	9	0.036	3	0.58	.
O=C(c1ccco1)n1nc(NCc2ccccc2)nc1NCc1ccccc1	0.8	79*	0.33	2	-0.067	-0.55
CCN(CC)C(=O)CN(C)S(=O)(=O)c1cccc2nsnc12	1.1	3	0.67	-8	-0.52	0.078
O=C(c1cc2cc([N+](=O)[O-])ccc2oc1=O)N1CCN(c2ncccn2)CC1	0.9	5	0.53	-18	0.46	.
CCCCCCc1cc2cc(-c3nnc(-c4cc(OC)c(OC)c(OC)c4)o3)c(=O)oc2cc1O	.	.	-3.2	.	1.2	.
CN1C(=O)C2(c3ccccc31)N(C)CC(c1ccccn1)C21SC(=S)N(Cc2ccco2)C1=O (stereo not drawn)	0.9	22	-4.7*	2	0.71	-0.84
Nn1c(SCC(=O)NCc2ccc3c(c2)OCO3)nnc1C1CC1	0.8	11	-0.74	-7	0.44	.
Cn1c(NNC(=O)c2cccc3ccccc23)cc(=O)n(C)c1=O	.	.	0.14	.	-0.34	.
COc1cc(NC(=O)CCc2nc(-c3cccs3)no2)cc(OC)c1OC	0.9	4	0.6	8	-1.3	.
O=C(Nc1ccncc1)C1COc2ccccc2O1 (stereo not drawn)	1.1	-8	-0.033	-8	-1.5	-0.03
CCOC(=O)c1c(N)sc2c1CCC(C)C2 (stereo not drawn)	1	12	-0.063	8	-0.65	0.13
O=C(Nc1nnc(C(F)(F)F)s1)c1cccnc1	.	0	0.67	4	-1.5	-1.6
COc1cccc(NC(=O)Cn2nnc(C(=O)Nc3ccccc3)c2N)c1	1.1	1	-0.2	6	0.0076	-1
O=c1cc(CN2CCN(c3ccccc3)CC2)c2c(ccc3ccccc32)o1	1.4	32*	-2	6	-0.017	0.63
CCOc1cccc(-c2cc(-c3n[nH]c(=S)n3CC)c3ccccc3n2)c1	1.5	21	-3.9	2	2.4*	.
C=CCn1c(SCC(=O)NCCCC)nc2scc(-c3ccco3)c2c1=O	.	10	-2.7*	-1	0.13	-0.21
COC(=O)C(C)N(C(=O)c1ccc(C(=O)c2ccccc2)cc1)c1c(C)cccc1C (stereo not drawn)	1.7	16	-4.5*	-16	-0.16	.
CC1(C)CC(=O)C(C=NCC2CCN(C(=O)Nc3ccccc3)CC2)=C(O)C1	.	.	.	.	.	0.42
CCn1c(-c2ccccc2Cl)nn(CC(=O)Nc2cc(Cl)ccc2Cl)c1=S	1.2	27	-4.8*	-5	1.5	.
CCCOc1ccc(-c2nnc(-c3ccco3)o2)cc1	1.1	-1	0.7	2	1.2	-4.7*
